Assay outcomes as filed in PubChem BioAssay.
PP1 counter – PP1-alpha (human) inhibition in PP5 counter-screen; P62136; purified PP1alpha, OMFP fluorescence; inhibition, % at 6.7 µM; hit rate 0.9% among 320,000;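 active means inhibition above the mean inhibition of all tested compounds plus 3 SD, computed separately for each screening campaign, cut at about 15% in these data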
Target sequence (P62136 whole entry, looked up): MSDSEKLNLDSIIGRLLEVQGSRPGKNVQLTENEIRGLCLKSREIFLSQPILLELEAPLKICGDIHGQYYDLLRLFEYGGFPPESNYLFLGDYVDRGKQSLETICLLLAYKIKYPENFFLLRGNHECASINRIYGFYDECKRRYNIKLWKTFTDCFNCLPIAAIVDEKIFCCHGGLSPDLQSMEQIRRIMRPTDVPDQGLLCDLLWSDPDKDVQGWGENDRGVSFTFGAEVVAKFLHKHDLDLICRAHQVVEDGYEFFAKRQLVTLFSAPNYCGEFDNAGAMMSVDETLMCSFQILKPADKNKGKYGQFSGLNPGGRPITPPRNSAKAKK
GRK2 aptamer HTS – inhibitors of human GRK2 displacing RNA aptamer. P25098. bead flow cytometry, FAM-aptamer displacement from GRK2. inhibition of aptamer binding, % at 10 µM. hit rate 0.59% among 330,000. AID 488847;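 active means inhibition of aptamer binding above 40%, roughly 3 SD of noise, on plates passing a quality check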;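 further: median bead fluorescence of bound FAM aptamer so fluorescent compounds give negative values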
Granule exo inh – lytic granule exocytosis inhibition. TALL-104 LAMP-1 surface exposure, flow cytometry; cells stimulated with thapsigargin and PMA. inhibition, % at 10 µM. hit rate 0.66% among 360,000;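 active means inhibition above about 55%, limit read from the data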
B2AR ag – agonists of human beta-2 adrenergic receptor inducing internalization. P07550. Am2.2-beta2AR cells, FAP receptor internalization, flow cytometry. response, % (test concentration not listed). hit rate 0.43% among 340,000. AID 504454;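 active means response above a set limit, near 3 SD of response in nonfluorescent compounds, cut at about 42% in these data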
NadD inh – blocks S. aureus nicotinate mononucleotide adenylyltransferase; purified NadD enzyme, colorimetric absorbance read-out; inhibition, % at 20 µM; hit rate 0.78% among 360,000; AID 602399; in the data active means inhibition above about 26%
Starred values were filed as active, the others as inactive; . = not tested or not shown; ! = not active in a repeat. Most compounds without a hit are left out; they make up all but 2.9% or so of the library.

SMILES | PP1 counter | GRK2 aptamer HTS | Granule exo inh | B2AR ag | NadD inh
O=C(Cc1ccccc1)Nc1cccc(C(=O)O)c1O | -4.2 | 0.0 | 2.8 | 4.0 | -5.3
Cc1cc(NC(=O)CSc2nc3c(sc4ccccc43)c(=O)n2CCCN2CCOCC2)n[nH]1 | -1.1 | 1.0 | -0.2 | -2.7 | 3.9
O=C(O)c1cccc(-n2cccc2/C=C2/NC(=O)N(c3cccc(Cl)c3)C2=O)c1 | 0.0 | 23.0 | 0.3 | 1.2 | 1.7
CCC(=O)N(C)CCc1cc2c(c(OC)c1/C=N/NC(=O)c1ccccc1O)OCO2 | -1.8 | 83.0* | -3.9 | -7.2 | -0.8
CC1=CC2C(C(O)CC3(C)C2CC(C)C32OCOC23COCO3)C2(C)C/C(=C\O)C(=O)C=C12 (configuration not stated) | . | . | 72.2* | 27.4 | 12.2
C=CCn1c(=O)c2ccccc2n2c(SCC(=O)/C(C#N)=C(\C)N)nnc12 | -3.4 | 0.0 | 0.8 | 65.1*! | 0.3
Cc1cc(-c2nc3ncccc3o2)ccc1NC(=S)NC(=O)C(C)C | -3.8 | 0.0 | -1.5 | 61.9* | -4.2
O=C1c2c(O)ccc(O)c2C(=O)c2c(NCCNCCO)ccc(NCCNCCO)c21 | 21.0* | 99.0* | -25.9 | -9.4 | -1.0
Cn1c(=O)c2c([nH]c(=S)n2CCCc2ccccc2)n(C)c1=O | -3.7 | 2.0 | 4.1 | -10.7 | 24.3
CCOC(=O)c1c(-c2ccccc2)csc1NC(=O)c1cc2ccccc2oc1=O | -2.4 | 0.0 | -3.4 | -8.1 | 15.5
CC1(C)CC(=O)C(C=NCCCn2ccnc2)=C(O)C1 | 1.0 | 0.0 | -2.0 | 4.0 | 4.6
Cc1cn(-c2cc(NC(=O)c3ccc(C)c(NC(=O)c4cccc(-c5cn[nH]c(=O)c5)c4)c3)cc(C(F)(F)F)c2)cn1 | 8.0 | 0.0 | 0.3 | 78.1* | 3.6
Cc1ccccc1NC1=C/C(=N\S(=O)(=O)c2ccc(C(=O)O)cc2)c2ccccc2C1=O | 4.0 | 6.0 | -2.1 | 17.1 | 8.3
Cc1c(NC(=O)CN2C(=O)C3C4C=CC(C4)C3C2=O)c(=O)n(-c2ccccc2)n1C (configuration not stated) | 1.5 | 1.0 | 0.5 | 1.7 | -2.1
NC(=S)N=Nc1c(O)n(CCCl)c2ccc(Br)cc12 | -2.6 | 0.0 | 78.0* | -10.9 | -2.5
O=C(COC(=O)Cn1cnc2ccccc21)Nc1cc2c(cc1Cl)C(=O)c1ccccc1C2=O | 7.6 | 0.0 | -1.9 | 7.7 | 39.5*
CCC1=NN2C(=N)/C(=C/c3cc(C)n(Cc4ccccc4)c3C)C(=O)N=C2S1 | 15.8* | 0.0 | 12.2 | 0.2 | 5.4
CN(/N=C/c1ccc(O)cc1O)c1nc(-c2ccccc2)cc(-c2ccccc2)n1 | 1.1 | 0.0 | -3.6 | 4.8 | 33.4*
N#CCC(=O)Nc1ccc(C(=O)OCC(=O)c2ccc3c(c2)NC(=O)CO3)cc1 | 15.6* | 0.0 | 10.0 | -2.3 | 16.4
Cc1coc2c1C(=O)C(=O)c1c-2ccc2c1CCCC2(C)C | 1.7 | 7.0 | -1.5 | 7.4 | 33.4*
COC(=O)c1ccc(CSc2nnc(NC(=O)C3CC(=O)N(c4ccc5c(c4)OCCO5)C3)s2)cc1 (configuration not stated) | 15.3* | 0.0 | 0.6 | 9.5 | 22.8
COc1ccc2c(CC(=O)OCC(=O)Nc3ccc(C)cc3)coc2c1 | 0.4 | 44.0* | -0.5 | 3.7 | -1.8
COc1ccc(C(CNS(=O)(=O)c2ccc(C)cc2)N2CCN(C)CC2)cc1 (configuration not stated) | -5.5 | 0.0 | -3.9 | 3.8 | -4.7
COc1cccc(OCc2cc(C(=O)N(Cc3ccccc3)CC3CC3)no2)c1 | 3.1 | 6.0 | 6.0 | -1.6 | 4.1
O=C(CSc1nnc(SCc2ccccc2)s1)N/N=C/C=C/c1ccccc1[N+](=O)[O-] | 15.6* | 3.0 | -2.9 | -7.9 | 4.5
SMILES | PP1 counter | GRK2 aptamer HTS | Granule exo inh | B2AR ag | NadD inh
COc1ccc(N(CC(=O)N2CCN(C)CC2)S(=O)(=O)c2cc(C)ccc2OC)cc1Cl | -0.2 | 0.0 | 0.2 | -5.9 | -0.6
COc1ccccc1NC(=O)c1cc2c(CO)cnc(C)c2oc1=Nc1ccc(OC)c(OC)c1 | 0.5 | 0.0 | 16.9 | 48.8* | 1.3
O=C1Nc2ccccc2S/C1=C\C(=O)N1CCCC1 | -0.6 | 81.0* | . | . | .
C=CCC1(CC=C)CC(Cc2cnccn2)N(C(=O)OC(C)(C)C)C1 (configuration not stated) | . | . | -2.8 | . | -4.3
O=[N+]([O-])c1ccccc1-c1ccc(C(=S)N2CCCCC2)o1 | -2.4 | 1.0 | 64.7* | 2.6 | -1.9
C/C(=N\NC(=O)c1cc(O)cc(O)c1)c1ccc(NC(=O)Cc2ccccc2)cc1 | 10.7 | 52.0* | -2.8 | 0.4 | 16.3
COc1cccc(C2Nc3ccc4ccccc4c3C3=C2C(=O)CC(C)(C)C3)c1OCC(=O)O (configuration not stated) | 0.1 | 1.0 | 7.8 | -3.4 | 9.5
[O-][n+]1c(/C=C/c2ccccc2)ccc2ccccc21 | . | 0.0 | 86.9* | 23.6 | 0.9
Cc1ccc(S(=O)(=O)NNC(=O)c2cc(C)cs2)cc1 | -5.1 | 0.0 | -4.6 | -1.7 | 1.2
COc1cc([N+](=O)[O-])cc(/C=N/NC(=O)c2ccc(C)nc2)c1O | 24.3* | 0.0 | -0.8 | -1.6 | -0.7
O=C(CCNC(=O)c1ccc(Cl)cc1)NCC(c1ccco1)N1CCCC1 (configuration not stated) | . | . | -3.8 | 4.7 | 1.5
Cc1onc(-c2ccccc2)c1C(=O)NNC(=S)NC(=O)c1ccc(Br)cc1 | 5.9 | 0.0 | -8.7 | -2.2 | 9.9
O=S1(=O)C=C(SCCN2CCCCC2)c2ccccc21 | -0.7 | 1.0 | 63.1* | -4.8 | -0.5
COC(=O)C1=C(C)N(Cc2ccco2)C(=O)/C1=C\c1ccc(N(C)C)cc1 | -2.9 | 0.0 | -3.0 | -1.6 | -2.5
Cc1ccc(CN2C(=O)C3CCCN3c3ccc(S(=O)(=O)N4CCOCC4)cc32)cc1 (configuration not stated) | 23.6* | 2.0 | . | . | .
COc1ccc(-c2cc(-c3nc4ccccn4c3NCc3ccccc3)ccc2OC)cc1 | . | 1.0 | -7.1 | 66.0* | -7.6
CCOC(=O)c1c(Nc2ccccc2)sc(/C=C2\C=Nc3ccccc32)c1O | 9.0 | 1.0 | -3.6 | 0.3 | 25.4
COc1cc(/C=C/C(=O)c2cccc([N+](=O)[O-])c2)cc(OC)c1OC | -0.2 | 11.0 | -1.8 | 51.7* | -5.6
CCc1cccc(OCC2Cn3c(nc4c3c(=O)[nH]c(=O)n4C)O2)c1 (configuration not stated) | -2.2 | 0.0 | 8.5 | 0.2 | -3.6
Cc1c(C(=O)Nc2ccccc2)cnn1-c1ccccc1 | -3.4 | 3.0 | 0.1 | -6.0 | -3.5
O=C(CCc1ccccc1)NCc1ccccc1 | -1.9 | 0.0 | -3.2 | -0.1 | -4.2
COc1ccc(COc2cc(-c3cccc(OC)c3)nc3ccc(NC(=O)c4ccc(OC)cc4)cc23)cc1 | 2.9 | 0.0 | -4.0 | -1.4 | 24.8
Cc1cccc(Cc2cnc(NC(=O)CN3C(=O)/C(=C/c4ccccc4)SC3=S)s2)c1 | 13.7 | 2.0 | 2.8 | 1.3 | 31.0*
